Screen size: about 350,000 compounds; about 31,000 (8.9%) were called active. Another 15% or so got no clear call; they are omitted. Shown is part of a subset that was picked to be rich in actives. Values without a mark were called inactive. The call rests on the fitted dose curve; in most records, active means well fitted inhibition curve with a large enough effect; inconclusive means small, poorly fitted or top-dose-only effect; inactive means no such curve, though single readings can be large or run the other way.
On the % scale 0 is the no-effect control and ±100 the full control effect; potency means the concentration at half of the fitted maximal effect.

Chain of Histone-lysine N-methyltransferase EHMT2 (Homo sapiens) (Q96KQ7 913-1193 limits assumed): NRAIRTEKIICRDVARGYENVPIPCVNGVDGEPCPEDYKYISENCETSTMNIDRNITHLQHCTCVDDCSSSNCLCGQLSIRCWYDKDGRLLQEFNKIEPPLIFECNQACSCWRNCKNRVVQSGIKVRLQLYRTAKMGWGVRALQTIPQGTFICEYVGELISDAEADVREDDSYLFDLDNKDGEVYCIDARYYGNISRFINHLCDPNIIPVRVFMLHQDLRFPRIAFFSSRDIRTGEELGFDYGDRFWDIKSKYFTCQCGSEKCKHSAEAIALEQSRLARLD

The target of the assay is Histone-lysine N-methyltransferase EHMT2 (Homo sapiens) (UniProt Q96KQ7). Description: qHTS Assay for Inhibitors of Histone Lysine Methyltransferase G9a. Further: nearly all actives have a fitted effect of over 75% in size. The settings on record: G9a H3K9 monomethylation, AlphaScreen, 2 h; series mostly up to 59 µM; activity, negative = inhibition: at the top concentration. The text has this:
Methylated lysines, on the N-terminal tails of histone proteins serve as epigenetic markers to recruit factors that can then modify local chromatin structure to lead to functional consequences. G9a and other members of the SUV39 family of the SET domain-containing superfamily of histone lysine methyltransferases (HMT) have been identified to specifically methylate Lys9 of histone H3 (H3K9). G9a catalyzes the mono- and di-methylation of H3K9 in mammalian euchromatic regions, where the resulting H3K9me2 is indicative of transcriptional repression. […] The inhibition of G9a will result in transcriptional activation and work synergistically with DNA methyltransferase and histone deacetylase inhibitors, to kill cancer cells. This qHTS assay for identification of G9a inhibitors is a chemiluminescence based AlphaScreen (PerkinElmer). Methylation of biotinylated-histone peptide is measured through specific antibody-based detection, in conjunction with streptavidin-coated donor and anti-IgG antibody-coated acceptor beads. The method is particularly well suited for detection of inhibitors acting by the desired histone peptide competitive mechanism and is applicable to testing other HMTs. Although AlphaScreen has significant advantages with its utility in a variety of epigenetic target assays, the primary screening data provided in this deposition should be used with caution due to the prevalence of screening artifacts. An AlphaScreen counterscreen is highly recommended to be run against any putative actives to eliminate non specific artifacts. Alternatively, one can use other AlphaScreen assays in PubChem to filter out promiscuous hits. Quinn et al. A chemiluminescence-based method for identification of histone lysine methyltransferase inhibitors. Mol Biosyst 6(5): 782-8. 2010. PMID: 20567762 [2] Baell,Holloway. New substructure filters for removal of pan assay interference compounds (PAINS) from screening libraries and for their exclusion in bioassays. J Med Chem. 53(7):2719-40. 2010. PMID: 20131845 NIH Molecular Libraries Probe Production Network [MLPCN] NIH Chemical Genomics Center [NCGC] Structural Genomics Consortium (SGC) NIH Grant: 5U54 MH084681-02
To each well of a 1,536w plate, 2ul of HMT enzyme (final 20nM) were added, using a nanoliter dispenser. The G9a- and GLP-inhibitor BIX-01294 (CID: 25150857) are used as an intraplate control, with a 16-point titration in duplicate. A Kalypsys pin-tool transferred 23nl of library compound solution in DMSO to each well. Following a 15 min incubation of enzyme with compounds at room temperature, 1ul mixture of b-H3K9 peptide substrate (final 500nM) and SAM cofactor (final 20uM) were added. Reactions were allowed to proceed at room temperature for 2 hours. Methylated b-H3K9 peptide product was detected with 0.5 ug/mL rabbit polyclonal anti-monomethyl histone H3K9 antibody (Abcam Inc., Cambridge, MA) and 20 ug/mL each streptavidin-coated donor and anti-rabbit IgG acceptor AlphaScreen beads. Antibody and beads were added in a 1ul dispense, for a final volume of 4ul, and plates were incubated, protected from the light, for 10 min at room temperature. Microplates were then read on an EnVision multilabel plate reader using the 1,536 plate HTS AlphaScreen aperture (excitation time 80 ms, measurement time 240 ms).
On to `Cc1cccc(NC(=O)N2CCC(CN3CCc4ccccc4C3)CC2)c1C`, for which the “activity, negative = inhibition” value is 10.2%.

Take `CCOC(=O)c1cc2c(n(-c3ccc(C)cc3)c1=O)CCCC2=O`: the Potency was 17.8 µM (active).

On to `Cc1cc(C(=O)NNC(=O)c2ccccc2O)c(C)o1`, for which the “activity, negative = inhibition” value is 72.2% [at 12.7 µM].

Turning to `CCOC(=O)c1sc(NC(=O)COc2ncnc3ccccc23)c(C(=O)OCC)c1C`, the “activity, negative = inhibition” value was -4.04%.

Regarding `O=C1Nc2cc(C(=O)N3CCN(c4ccc(F)cc4)CC3)ccc2NC1CSCc1cccc(F)c1` (centres undefined), the Potency is 10 µM (active).

As to `CC(C)Nc1nnc(SC(C)C(=O)N(C)C2CCCCC2)s1` (centres undefined), the activity, negative = inhibition was 7.92% [at 0.501 µM].

`COc1ccc(C(=O)Nc2ccccc2C(=O)N/N=C/c2ccc(O)c(OC)c2)cc1`: the activity, negative = inhibition was -4.54% [at 2.33 µM].

As to `O=C(NCCCN1CCOCC1)c1ccc([N+](=O)[O-])cc1[N+](=O)[O-]`, the “activity, negative = inhibition” value was -1.45%.

On to `COc1ccc(CNC(=O)CSc2n[nH]c(-c3ccc(F)cc3)n2)cc1`, for which the “activity, negative = inhibition” value was 0.544%.

In the case of `CCOc1ccc(N2C(=O)CN(c3cccc4ccccc34)C2=S)cc1`, the “activity, negative = inhibition” value is -2.7% [at 102 µM].

Consider `CCCCCn1c(=O)[nH]c2cc(C(=O)NCCN(C)CCCC)ccc2c1=O`, for which the “activity, negative = inhibition” value was -2.06%.

With `COc1cc(OC)cc(C(=O)NCCc2csc3nc(-c4ccccc4F)nn23)c1`, the “activity, negative = inhibition” value was 0.667%.

Take `Cc1ccc(OCCn2c(CNc3ccccc3C)nc3ccccc32)cc1`: the “activity, negative = inhibition” value is 5.61%.

Take `CC(C)Oc1ccc(/C=C(\NC(=O)/C=C/c2ccco2)C(=O)NCCc2nc3ccccc3[nH]2)cc1`: the Potency is 39.8 µM (active).

In the case of `NC(=O)CCN1CCN(S(=O)(=O)/C=C/c2ccccc2)CC1`, the “activity, negative = inhibition” value was 29% [at 102 µM].

Consider `c1ccc(C(c2ccccc2)N2CCN(Cc3nnnn3C3CCCCC3)CC2)cc1`, for which the “activity, negative = inhibition” value is 1.35%.

As for `Cc1ccc(-n2ncc3c(=O)n(Cc4cccc(C(F)(F)F)c4)cnc32)cc1C`, the “activity, negative = inhibition” value was 4.7%.

In the case of `O=C(NCc1ccccc1)C1CCN(S(=O)(=O)c2ccc3[nH]c(=O)ccc3c2)CC1`, the “activity, negative = inhibition” value is 13.4%.

For the molecule `O=C(CN1CCCSc2ccccc21)N1CCN(S(=O)(=O)c2ccccc2)CC1`, the Potency was 56.2 µM (active).

With `CCCCNC(=O)CSc1nnc(-c2ccco2)n1C`, the “activity, negative = inhibition” value was -12.7%.

In the case of `Cc1nc2ccccc2c(=O)n1Cc1ccc([N+](=O)[O-])cc1`, the activity, negative = inhibition is -6.02% [at 102 µM].

With `CN(C)S(=O)(=O)c1ccc(N2CCCC2)c(C(=O)Nc2ccc(Br)cc2F)c1`, the “activity, negative = inhibition” value is 26.4% [at 2.33 µM].

In the case of `O=c1[nH]c(N2CCOCC2)nc2ccccc12`, the “activity, negative = inhibition” value was 15.6% [at 102 µM].

Regarding `CCc1cccc(NC(=O)Cn2nc(CC)n3c(cc4cc(C)ccc43)c2=O)c1`, the “activity, negative = inhibition” value was 10.2%.

As to `COC(=O)c1cc(C)sc1NC(=O)CC1Nc2ccccc2NC1=O` (centres undefined), the Potency is 50.1 µM (active).

Turning to `CCOc1ccc(C(=O)NCC(=O)N2CCN(c3ccc(C(F)(F)F)cn3)CC2)cc1`, the “activity, negative = inhibition” value is 13.9%.

For `CS(=O)(=O)c1ccc(Cl)c(NC(=O)COC(=O)c2cccc(S(=O)(=O)N3CCCC3)c2)c1`, the Potency was 56.2 µM (active).

For the molecule `CCc1cccc(C)c1NC(=O)COC(=O)CNC(=O)c1cccs1`, the “activity, negative = inhibition” value was -30.4% [at 102 µM].

Turning to `Cc1ccc(C(=O)NCCNC(=O)c2ccccc2)cc1`, the “activity, negative = inhibition” value was 26.4%.

Take `COc1ccccc1NC(=O)C1=C(C)Nc2nc(SCC(=O)c3ccc(C)cc3)nn2C1c1ccccc1C` (centres undefined): the “activity, negative = inhibition” value is -0.656%.

For the molecule `COc1ccccc1-n1c(SCC(=O)O)nc2sc3c(c2c1=O)CCC3`, the “activity, negative = inhibition” value was 0.797% [at 102 µM].

With `Cc1cc(=O)[nH]c(SCc2cc(Cl)ccc2OC(F)F)n1`, the “activity, negative = inhibition” value is -5.52% [at 102 µM].

For the molecule `COc1ccc(CCNS(=O)(=O)c2cccc([N+](=O)[O-])c2)cc1`, the “activity, negative = inhibition” value is -4.51% [at 102 µM].

For the molecule `CCC(=O)N1CCc2cc(S(=O)(=O)NC(CC(C)C)C(=O)NCCc3cccc(C)c3)ccc21` (centres undefined), the “activity, negative = inhibition” value was -2.04%.

For the molecule `CC(=O)c1ccc(NC(=O)c2nc(-c3ccc(C)cc3)n3c2CCCCC3)cc1`, the “activity, negative = inhibition” value is -32%.

`CCn1c(=O)c(=O)n(CC)c2cc(N3CCCCC3)c(NC(=O)c3ccc(Cl)cc3)cc21`: the activity, negative = inhibition was 1.91% [at 12.7 µM].

For `O=c1[nH]c(=O)n(Cc2ccco2)c2c1C(C(F)(F)F)(C(F)(F)F)N=C(c1ccco1)N2`, the Potency is 50.1 µM (active).

For the molecule `O=C(NCCc1ccco1)C(=O)NCCC1CCCCN1S(=O)(=O)c1ccccc1` (centres undefined), the “activity, negative = inhibition” value was 10.9% [at 0.501 µM].

Regarding `CCOC(=O)C1CCCN(CC(=O)Nc2cc(C)c3c(=O)oc4ccccc4c3n2)C1` (centres undefined), the “activity, negative = inhibition” value is -12%.

As to `Cc1ccc(S(=O)(=O)N2CCCCC2)cc1C(=O)N1CCN(CCO)CC1`, the Potency is 11.2 µM (active).

Turning to `COCCCNC(=S)NC(=O)c1ccc([N+](=O)[O-])cc1`, the “activity, negative = inhibition” value was -14.4%.

Take `CCCCN=C1C([N+](=O)[O-])=CC=C2C1=NC1(CCCCC1)N2O`: the Potency is 11.2 µM (active).

Consider `Cc1ccc(/C=N/NC(=O)CN2CCN(Cc3ccccc3)CC2)s1`, for which the “activity, negative = inhibition” value is 14.1% [at 102 µM].

Take `Nc1ccn(CC(=O)N2CCN(c3ccccn3)CC2)c(=O)n1`: the activity, negative = inhibition was -0.804% [at 0.501 µM].

With `FC(F)(F)c1cc(-c2ccco2)nc(N2CCOCC2)n1`, the “activity, negative = inhibition” value was -0.688%.

`COc1ccc(Cc2nnc(NC(=O)c3ccc(OC)cc3OC)s2)cc1`: the “activity, negative = inhibition” value is -7.06% [at 0.501 µM].

Consider `CC(=O)N1CCOc2ccc(S(=O)(=O)N3CCN(c4cccc(C(F)(F)F)c4)CC3)cc21`, for which the activity, negative = inhibition was 2.97% [at 102 µM].

Consider `Cc1cc2c(cc1C)[n+](C)cn2CC(O)COCC1CC=CCC1` (centres undefined), for which the Potency was 39.8 µM (active).

For the molecule `CCS(=O)(=O)Nc1ccc(C2=NN(S(=O)(=O)c3ccc(F)cc3)C(c3ccco3)C2)cc1` (centres undefined), the Potency is 79.4 µM (active).

Regarding `CCOc1ccc(Nc2c(S(=O)(=O)c3ccccc3)cnc3ccccc23)cc1`, the “activity, negative = inhibition” value was -6.1%.

For the molecule `CCOC(=O)C1=C(C)NC(SC)=NC1c1ccccc1` (centres undefined), the Potency was 2 µM (active).

For the molecule `Cc1ccccc1OCC(=O)Nc1ccc(S(=O)(=O)N2CCOCC2)cc1`, the “activity, negative = inhibition” value was 2.97% [at 102 µM].

Turning to `CCOc1ccc(NS(=O)(=O)c2ccc(OCC(=O)NCCCOC)cc2)cc1`, the “activity, negative = inhibition” value is 1.35% [at 12.7 µM].

On to `O=C1CCCC2=C1C(c1ccccc1)n1c(s/c(=C/c3cccc(F)c3)c1=O)=N2` (centres undefined), for which the Potency is 10 µM (active).

On to `CCOC(=O)Nc1sc(C(=O)N(C)C)c(C)c1C(=O)OCC`, for which the activity, negative = inhibition is 27.3% [at 102 µM].

As for `COc1ccc(OCc2cn3c(C)cc(C)nc3n2)cc1`, the “activity, negative = inhibition” value was 2.35% [at 102 µM].

On to `CC(=O)NC12CC3CC(C1)CC(C(=O)N1CCN(C(=O)c4ccco4)CC1)(C3)C2`, for which the “activity, negative = inhibition” value was 25.3%.

For `CCOC(=O)c1ccc(Nc2cc(C)nc3nc(C)nn23)cc1`, the Potency is 79.4 µM (active).

Regarding `Fc1cccc(-n2ncc3c2ncn2nc(-c4ccccc4Cl)nc32)c1`, the “activity, negative = inhibition” value is 5.95%.

As to `CCOc1ccccc1C(=O)NC1(C(F)(F)F)C(=O)Nc2c1c(=O)[nH]c(=O)n2-c1ccc(F)cc1` (centres undefined), the “activity, negative = inhibition” value is -0.0457%.

On to `CCOC(=O)c1cc2c(=O)n3ccccc3nc2n(CCCOC)c1=NC(=O)C(C)(C)Oc1ccc(Cl)cc1`, for which the “activity, negative = inhibition” value was -2.89%.

With `COc1cc(OC)cc(C(=O)Nc2ccc3nc(Nc4cccc(C(F)(F)F)c4)cc(C)c3c2)c1`, the “activity, negative = inhibition” value is -2.07%.

In the case of `O=C1CC[C@H](O)CCN1[C@H](CSc1ccc(Br)cc1)Cc1ccccc1`, the “activity, negative = inhibition” value was 11.1% [at 2.33 µM].

Regarding `Cc1ccc2nc(NC(=O)C3CSC4(C)CCC(=O)N34)sc2c1` (centres undefined), the Potency is 39.8 µM (active).

The values are drawn from PubChem BioAssay AID504332 (National Center for Advancing Translational Sciences (NCATS), 2011).
